Experimental data from PubChem BioAssay AID1159580 (chemical genetic matrix, 2015).
Several values for one entry are separate records, joined by “and”; a condition that tells them apart may be missing. Equal entries are not always repeated. Hit rate of the full screen: of about 5,500 compounds, about 2,000 (36%) were called active. About 18% were inconclusive and are not listed. Some of the results follow. Values without a mark were called inactive. Cut-off read from the data, not from the text of the source: active = normalized growth mostly below about 0.91 (no sharp cut-off); inconclusive = no clear call, values can overlap the other calls; inactive = mostly above about 0.92.

Assay: chemical genetic growth profiling, strain panel (AID 1159580);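 note: tested at 20 µM; growth read once vehicle control cultures reached saturation at 30 °C; 1 = growth at the plate median or of vehicle wells; lower values mean less growth of the strain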
Details: S. cerevisiae deletion strains, growth OD

SMILES: CCCCCC1C(=O)CCC1CC(=O)OC (stereo not given)
- normalized growth (locus YAL013W, strain DEP1, stronger effect = lower value): 0.988
- normalized growth (locus YAL021C, strain ccr4, stronger effect = lower value): 1.04
- normalized growth (locus YAL026C, strain drs2, stronger effect = lower value): 0.988
- normalized growth (locus YAL030W, strain snc1, stronger effect = lower value): 0.981
- normalized growth (locus YBL061C, strain skt5, stronger effect = lower value): 0.984
- normalized growth (locus YBR009C, strain hhf1, stronger effect = lower value): 0.972
- normalized growth (locus YBR021W, strain FUR4, stronger effect = lower value): 0.921
- normalized growth (locus YBR023C, strain chs3, stronger effect = lower value): 0.977
- normalized growth (locus YBR171W, strain sec66, stronger effect = lower value): 0.96
- normalized growth (locus YBR229C, strain ROT2, stronger effect = lower value): 0.991
- normalized growth (locus YBR231C, strain swc5, stronger effect = lower value): 0.978
- normalized growth (locus YBR279W, strain paf1, stronger effect = lower value): 0.986
- normalized growth (locus YCL011C, strain gbp2, stronger effect = lower value): 0.988
- normalized growth (locus YCL016C, strain dcc1, stronger effect = lower value): 0.979
- normalized growth (locus YCL029C, strain bik1, stronger effect = lower value): 0.958
- normalized growth (locus YCL061C, strain MRC1, stronger effect = lower value): 0.984
- normalized growth (locus YCL069W, strain vba3, stronger effect = lower value): 0.986
- normalized growth (locus YCR088W, strain abp1, stronger effect = lower value): 0.973
- normalized growth (locus YDL005C, strain med2, stronger effect = lower value): 0.97
- normalized growth (locus YDL035C, strain GPR1, stronger effect = lower value): 0.974
- normalized growth (locus YDL040C, strain nat1, stronger effect = lower value): 0.981
- normalized growth (locus YDL074C, strain BRE1, stronger effect = lower value): 0.992
- normalized growth (locus YDL101C, strain DUN1, stronger effect = lower value): 1.01
- normalized growth (locus YDL134C, strain PPH21, stronger effect = lower value): 1.01
- normalized growth (locus YDL185W, strain tfp1, stronger effect = lower value): 0.931
- normalized growth (locus YDL192W, strain arf1, stronger effect = lower value): 0.97
- normalized growth (locus YDR001C, strain nth1, stronger effect = lower value): 0.984
- normalized growth (locus YDR069C, strain doa4, stronger effect = lower value): 0.999
- normalized growth (locus YDR101C, strain arx1, stronger effect = lower value): 0.96
- normalized growth (locus YDR137W, strain rgp1, stronger effect = lower value): 0.996
- normalized growth (locus YDR150W, strain NUM1, stronger effect = lower value): 0.975
- normalized growth (locus YDR159W, strain sac3, stronger effect = lower value): 0.969
- normalized growth (locus YDR162C, strain NBP2, stronger effect = lower value): 1.03
- normalized growth (locus YDR195W, strain ref2): 0.991
- normalized growth (locus YDR297W, strain sur2, stronger effect = lower value): 0.978
- normalized growth (locus YDR318W, strain mcm21, stronger effect = lower value): 0.961
- normalized growth (locus YDR334W, strain swr1, stronger effect = lower value): 0.986
- normalized growth (locus YDR335W, strain msn5, stronger effect = lower value): 1.01
- normalized growth (locus YDR388W, stronger effect = lower value): 0.954
- normalized growth (locus YDR392W, strain spt3, stronger effect = lower value): 0.975
- normalized growth (locus YDR502C, strain sam2, stronger effect = lower value): 0.996
- normalized growth (locus YEL003W, strain gim4, stronger effect = lower value): 0.987
- normalized growth (locus YEL037C, strain rad23, stronger effect = lower value): 0.984
- normalized growth (locus YEL061C, strain CIN8 (second series), stronger effect = lower value): 0.989
- normalized growth (locus YEL061C, strain CIN8, stronger effect = lower value): 0.991
- normalized growth (locus YER015W, strain faa2, stronger effect = lower value): 0.98
- normalized growth (locus YER016W, strain bim1, stronger effect = lower value): 0.986
- normalized growth (locus YER110C, stronger effect = lower value): 0.898 (active)
- normalized growth (locus YER111C, strain swi4, stronger effect = lower value): 0.982
- normalized growth (locus YER155C, strain BEM2 (second series), stronger effect = lower value): 0.95
- normalized growth (locus YER155C, strain BEM2, stronger effect = lower value): 0.952
- normalized growth (locus YER167W, strain BCK2, stronger effect = lower value): 0.97
- normalized growth (locus YFR010W, strain ubp6, stronger effect = lower value): 0.987
- normalized growth (locus YGL078C, strain dbp3, stronger effect = lower value): 0.966
- normalized growth (locus YGL086W, strain mad1, stronger effect = lower value): 1.01
- normalized growth (locus YGL167C, strain pmr1, stronger effect = lower value): 0.96
- normalized growth (locus YGL173C, strain kem1, stronger effect = lower value): 0.967
- normalized growth (locus YGL227W, strain vid30, stronger effect = lower value): 0.963
- normalized growth (locus YGL240W, strain doc1, stronger effect = lower value): 0.994
- normalized growth (locus YGL248W, strain PDE1, stronger effect = lower value): 1.04
- normalized growth (locus YGL253W, strain hxk2, stronger effect = lower value): 0.981
- normalized growth (locus YGR078C, strain PAC10, stronger effect = lower value): 1.04
- normalized growth (locus YGR135W, strain pre9, stronger effect = lower value): 0.963
- normalized growth (locus YGR229C, strain SMI1, stronger effect = lower value): 1.02
- normalized growth (locus YGR252W, strain gcn5, stronger effect = lower value): 1.1
- normalized growth (locus YHR013C, strain ard1, stronger effect = lower value): 1
- normalized growth (locus YHR027C, strain rpn1, stronger effect = lower value): 0.992
- normalized growth (locus YHR030C, strain SLT2, stronger effect = lower value): 0.979 and 0.975
- normalized growth (locus YHR079C, strain IRE1 (second series), stronger effect = lower value): 0.957
- normalized growth (locus YHR079C, strain IRE1, stronger effect = lower value): 0.975
- normalized growth (locus YHR094C, strain hxt1, stronger effect = lower value): 0.986
- normalized growth (locus YHR129C, strain ARP1, stronger effect = lower value): 0.993
- normalized growth (locus YHR142W, strain chs7, stronger effect = lower value): 0.987
- normalized growth (locus YHR200W, strain rpn10, stronger effect = lower value): 0.981
- normalized growth (locus YIL066C, strain RNR3, stronger effect = lower value): 1
- normalized growth (locus YIL073C, strain SPO22, stronger effect = lower value): 0.952
- normalized growth (locus YIL125W, strain kgd1, stronger effect = lower value): 0.961
- normalized growth (locus YIR030C, strain dcg1, stronger effect = lower value): 0.948
- normalized growth (locus YJL092W, strain hpr5, stronger effect = lower value): 0.975
- normalized growth (locus YJL095W, strain BCK1 (second series), stronger effect = lower value): 0.983
- normalized growth (locus YJL095W, strain BCK1, stronger effect = lower value): 1.06 and 0.982
- normalized growth (locus YJL115W, strain asf1, stronger effect = lower value): 0.966
- normalized growth (locus YJL129C, strain trk1, stronger effect = lower value): 1
- normalized growth (locus YJL134W, strain LCB3, stronger effect = lower value): 0.967
- normalized growth (locus YJL154C, strain vps35, stronger effect = lower value): 0.976
- normalized growth (locus YJL164C, strain tpk1, stronger effect = lower value): 0.992
- normalized growth (locus YJL166W, strain qcr8, stronger effect = lower value): 0.978
- normalized growth (locus YJL168C, strain set2, stronger effect = lower value): 0.951
- normalized growth (locus YJL187C, strain SWE1 (second series), stronger effect = lower value): 1.03
- normalized growth (locus YJL187C, strain SWE1, stronger effect = lower value): 0.977
